Molecules are shown by their SMILES. Values joined by “and” are separate entries in the source; they are usually repeats but may differ in a detail not shown here. Equal entries are not always repeated. This is part of a sample that, as a whole, favours compounds with a hit. Of some 83,000 tested, about 20% had one in any assay.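 Negative percent growth values reflect cell death: -40 means 40% of the cells present at the start died, and -100 means all died.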 A number with no mark means an inactive call. Active and inactive are the calls of the source. The calls were made as follows: active = growth percent below 10; inactive = the rest.

The experiment deals with MDA-MB-468 breast. Nature of the experiment: NCI-60 one-dose screen, 48 h (100 = growth as untreated, 0 = no growth, -100 = all killed). Conditions: 10 µM unless noted.
For the compound `CCC(CO)NC1CCCCC1` (stereo not given), the growth was 73.6%.
The same measure for `NC(Cc1ccccc1)c1ccccc1` (stereo not given): 107% and 105%.
Regarding `Oc1c(O)c(Cl)c(Cl)c(Cl)c1Cl`, the growth was 74.2%.
Consider `CO[C@H]1[C@H](O[C@@H]2C[C@@H]3C/C=C/C(=O)O[C@@H](CO)C[C@H](O)[C@@H]4C[C@H](C)[C@H](C/C=C\C=C\[C@H](C)C[C@H](C2)O3)O4)O[C@@H](C)[C@H](O)[C@H]1O`, for which the growth is -4.8% (active).
With `CC(=O)Nc1nc2c(s1)CC[C@@]1(C)C2=CC[C@H]2[C@@H]3CC[C@H](O)[C@@]3(C)CC[C@@H]21`, the growth is 58.2%.
As for `C/C(CC(C)(C)N1CC1)=N\NC(=O)Nc1cccc2ccccc12`, the growth was -2.46% (active).
Consider `Cc1c2cc(Cl)c3ccccc3c2c[n+]2ccccc12`, for which the growth is -71.5% (active).
The figure for `O=C(CCc1ccco1)NC1CCN(CC2(c3ccc(Cl)cc3)CCC2)CC1` is -11.5% (active); for `COC(=O)[C@@H](C)C[C@H](Cc1ccccc1)NC(=O)c1csc([C@@H](C[C@H](C(C)C)N(C)C(=O)[C@H](C)NC(=O)[C@H]2CCCCN2C)OC(C)=O)n1` it is 10.1%; for `Cc1ccc(C(=O)C2CN(C)CCC2(O)c2ccc(C)cc2)cc1` (stereo not given) it is 119%.
Take `O=C(Nc1ccc(S(=O)(=O)F)cc1)Oc1ccccc1`: the growth is 97.6%.
On to `COc1cc(/C=C\[N+](=O)[O-])ccc1OCc1ccccc1`, for which the growth was 6.8% (active).
`CNC(C)Cc1ccccc1` (stereo not given) (tested in a mixture with another compound): the growth was 91.3%.
Take `c1ccc2c(c1)sc1ccccc12`: the growth was 97.2%.
Take `C[C@]12CCc3sc(NCCc4ccccc4)nc3C1=CC[C@@H]1[C@@H]2CC[C@]2(C)C(=O)CC[C@@H]12`: the growth is 32.9%.
Turning to `O=C1NC(=O)C(Cc2ccccc2)(Cc2ccccc2)C(=O)N1`, the growth is 113%.
In the case of `C/C=C/CC(C)C(O)[C@H](NC(=O)[C@@H]1CCCN1C(=O)C(C)(C)NC(=O)CCCCCCCCC)C(=O)NC(C)(C)C(=O)N[C@@H](CCC(N)=O)C(=O)N[C@H](CCC(N)=O)C(=O)NC(C)(C)C(=O)NC(C)(C)C(=O)N[C@@H](CCC(N)=O)C(=O)N[C@H](CC(C)C)C(=O)N[C@H](CO)CC(C)C` (stereo not given in full), the growth was -75.9% (active) and -84.9% (active).
Regarding `CC(C)c1cc([N+](=O)[O-])cc([N+](=O)[O-])c1O`, the growth is 96.7%.
Take `Nc1ccc2c(c1)Cc1cc(Br)ccc1-2`: the growth is 85.2%.
For the compound `CC1(C)CN=C(NN=C(/C=C/c2ccc(C(F)(F)F)cc2)/C=C/c2ccc(C(F)(F)F)cc2)NC1`, the growth was -84% (active).
As for `CN(C)C(=S)SSC(=S)N(C)C`, the growth was 96.6% and 108%.
With `Cc1ccc(C(=O)O[C@H](C(=O)O)[C@H](OC(=O)c2ccc(C)cc2)C(=O)O)cc1`, the growth was 103%.
Consider `Nc1ncnc2n[nH]nc12`, for which the growth was 51.6%.
`COc1cccc2c1c(C(=O)C(=O)Nc1cc(C)no1)cn2Cc1ccc(F)cc1`: the growth was 48.4%.
In the case of `C=CCc1ccc(OC(=O)Cc2ccccc2)c(OC)c1`, the growth was 100%.
Turning to `COC(=O)[C@@H](C)C[C@H](Cc1ccccc1)NC(=O)c1csc([C@@H](C[C@H](C(C)C)N(C)C(=O)[C@@H](NC(=O)C23CC(NC(C)=O)(C2)C3)C2CC2)OC(C)=O)n1`, the growth is 3.05% (active).
Regarding `CNC(=O)Oc1ccc(N(C)C)cc1C(C)C`, the growth is 74.8%.
Regarding `Oc1cccc2cccnc12`, the growth was 25% and 96.3% and 106%.
Turning to `CCC(C)(C)[C@H](NC(=O)[C@H]1CCCCN1C)C(=O)N(C)[C@H](C[C@@H](OC(C)=O)c1nc(C(=O)N[C@@H](Cc2ccccc2)C[C@H](C)C(=O)O)cs1)C(C)C`, the growth was 7.54% (active).
The same measure for `O=C1C=CC(=O)C2C1C1(Cl)C(Cl)=C(Cl)C2(Cl)C1(Cl)Cl` (stereo not given): 5.2% (active); for `CCC(CC)CC1(C)CC2(C)CCOC2OO1` (stereo not given): 110%.
Consider `COc1ccc(/C=C(\C)[N+](=O)[O-])cc1OC`, for which the growth is -77.3% (active).
In the case of `CC[C@H](NC(=O)[C@H]1CCCCN1C)C(=O)N(C)[C@H](C[C@@H](OC(C)=O)c1nc(C(=O)N[C@@H](Cc2ccccc2)C[C@H](C)C(=O)O)cs1)C(C)C`, the growth was 17.6%.
For the compound `COc1cc([N+](=O)[O-])c2nc(C)ccc2c1[N+](=O)[O-]`, the growth was -9.11% (active).
In the case of `CCC[CH2][Sn]([CH2]CCC)([CH2]CCC)[O]C(=O)CC`, the growth was -88% (active).
With `O=C(O)C1C(C(=O)O)C2(Cl)C(Cl)=C(Cl)C1(Cl)C2(Cl)Cl` (stereo not given), the growth is 105% and 113%.
With `COC(=O)[C@@H](C)C[C@H](Cc1ccccc1)NC(=O)c1csc([C@@H](C[C@H](C(C)C)N(C)C(=O)[C@@H](NC(=O)[C@H]2CCCCN2C)C(C)C)OC(C)=O)n1`, the growth was -11.2% (active).
On to `COC(=O)[C@@H](C)C[C@H](Cc1ccccc1)NC(=O)c1csc([C@@H](C[C@H](C(C)C)N(C)C(=O)C2(NC(=O)[C@H]3CCCCN3C)CC2)OC(C)=O)n1`, for which the growth was -4.03% (active).
Take `CCOC(=O)[C@@H](C)C[C@H](Cc1ccccc1)NC(=O)c1csc([C@@H](C[C@H](C(C)C)N(C)C(=O)CNC(=O)[C@H]2CCCCN2C)OC(C)=O)n1`: the growth was 28%.
Consider `CC12CC(=O)C3(SC#N)C(CCC4=CC(=O)CCC43C)C1CCC2=O` (stereo not given), for which the growth was 24.5%.

Values taken from PubChem BioAssay (NCI).
